Screening results deposited in PubChem BioAssay by National Center for Advancing Translational Sciences (NCATS).
Rows were chosen to be rich in hits. Some 19% of all compounds tested hit in one or more screens of this group.
HT1080 IDH1KD tx – kills HT-1080 cells with IDH1 knockdown. Potency, µM (highest dose often 46.1 µM), for inactives: at the top dose activity, negative = toxicity, most hits filed as cytotoxic. HT-1080 IDH1 knockdown viability, ATP luminescence, 48 h. actives 2% (n = 360,000). AID 686971;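 further: 0% = DMSO wells and -100% = cell-free medium wells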
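HT-1080-IDH1KD cells (IDH1 knocked down), 750/well in RPMI with 5% FBS, treated with compound 48 h at 37 degrees C. Viability by CellTiter-Glo luminescence, normalised to DMSO and no-cell wells; concentration-response curves classed.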
HT1080-NT tox – kills 2HG-producing HT-1080-NT fibrosarcoma cells | HT-1080-NT fibrosarcoma viability, CellTiter-Glo ATP luminescence, 48 h | Potency, µM (top dose mostly 46.1 µM), for the others: top-dose activity, negative = less viability, usual class: cytotoxic | actives 1.6% (n = 360,000);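 further: NT is the 2HG producing partner of a matched IDH1 knockdown line; 0% = DMSO-treated cells and -100% = media-only wells without cells; nearly all actives have a fitted effect of over 55% in size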
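HT-1080-NT; 750 cells/well; 5% FBS RPMI; 48 h compound, 37 degrees C; CellTiter-Glo luminescence; curve fitting and curve-class assignment.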
DT40 TDP1 CPT – growth inhibition of DT40 Tdp1-/-;hTDP1 cells with camptothecin (screen for TDP1 inhibitors). chicken DT40 Tdp1-/-;hTDP1 cells + 20 nM CPT, ATP luminescence, 48 h. Potency, µM (highest dose often 46.2 µM), for the others: top-dose activity change, negative = growth inhibition, hits mostly inhibitors. actives 12% (n = 420,000). AID 686979; further: nearly all actives have a fitted effect of over 55% in size
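Chicken DT40 Tdp1-/- cells complemented with human TDP1, 400 cells/well, exposed to compounds plus 20 nM camptothecin for at least 48 h at 37 C; viability read as ATP content by CellTiter-Glo luminescence.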
TDP1 cell noCPT – qHTS for Inhibitors of human tyrosyl-DNA phosphodiesterase 1 (TDP1): qHTS in cells in absence of CPT | DT40 Tdp1-/- hTDP1 cells, no CPT, ATP luminescence, 48 h | Potency, µM (doses to about 46.2 µM), for the others: at the highest dose activity change, negative = growth inhibition, most hits filed as inhibitors | actives 15% (n = 420,000); further: nearly all actives have a fitted effect of over 55% in size
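Stably hTDP1-transfected Tdp1-null chicken DT40 cells were treated with library compounds minus camptothecin and grown for at least 48 hr at 37 °C, after which cellular ATP was quantified by luminescence.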
KB-3-1 cytotox – kills parental KB-3-1 adenocarcinoma cells; KB-3-1 viability, CellTiter-Glo ATP luminescence, 72 h; Potency, µM (top dose mostly 46.1 µM), hits mostly cytotoxic; actives 1.4% (n = 400,000); further: nearly all actives have a fitted effect of over 60% in size
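Here the drug-naive KB-3-1 line serves as comparator for MDR sub-line selectivity; cells received compound titrations, 72 h at 37 °C, then CellTiter-Glo readout.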
KB-V1 MDR tox – KB-V1 MDR subline cytotoxicity; KB-V1 MDR cells viability, CellTiter-Glo, 72 h; Potency, µM (highest dose often 46.1 µM), hits mostly cytotoxic; actives 3.4% (n = 400,000); AID 1347076; further: nearly all actives have a fitted effect of over 60% in size
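Cytotoxicity toward P-gp-expressing KB-V1 cells was determined as loss of CellTiter-Glo luminescence after 72 h at 37 degrees C. Compounds were tested in quantitative HTS format across a concentration range, with curves fitted to normalized data.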
* marks the source's active call; other numbers are inactive results; i = inactive; u = inconclusive; x = not tested or not shown; ! = not confirmed by another sample. The call rests on the fitted dose curve; in most records, active means well fitted curve in the direction sought with a large enough effect; inconclusive means small, poorly fitted or top-dose-only effect, or another doubt; inactive means no such curve, though single readings can be large; an effect the other way counts as inactive or inconclusive. Unless noted, on the % scale 0 is the no-effect control and ±100 the full control effect; potency means the concentration at half of the fitted maximal effect.

SMILES	HT1080 IDH1KD tx	HT1080-NT tox	DT40 TDP1 CPT	TDP1 cell noCPT	KB-3-1 cytotox	KB-V1 MDR tox
Cc1nn2c(C)c(C(=O)NC(C)c3ccccc3)cnc2c1-c1ccc(F)cc1 (configuration not stated)	x	x	-6.4%	u	u	i
Cc1ccc(NC(=O)C2CCCN(S(=O)(=O)c3cccc4cccnc34)C2)cc1 (configuration not stated)	-0.2%	0.0%	u	20.6µM*	i	i
Cc1sc2nc(SCCN(C)C)n(-c3ccccc3)c(=O)c2c1-c1ccc(F)cc1	-7.6%	-7.0%	18.4µM*	25.9µM*	i	i
C(=C\c1ccnc2ccccc12)/c1ccc(N2CCNCC2)cc1	x	x	u	14.1µM*	u	u
Cc1ccc2c(c1)c1nc3ccccc3nc1n2CCN1CCOCC1	-14.6%	-13.2%	u	18.4µM*	i	20.6µM*
O=C(CCNC(=O)c1ccc(Br)cc1)Nc1ccccc1N1CCCC1	1.0%	1.1%	-24.7%	u	i	i
O=c1ccc2ccc(OCc3ccccc3)cc2o1	13.6%	5.6%	-8.1%	-14.6%	i	i
COc1ccccc1C(=O)Nc1nc2n(n1)C(c1ccc(F)cc1)C=C(c1ccc(Cl)cc1)N2 (configuration not stated)	x	x	u	u	i	u
Nc1ccccc1SCC1CSc2nc3ccccc3c(=O)n21 (configuration not stated)	1.4%	9.6%	-12.6%	-12.3%	i	i
N#Cc1ccc2c(c1)nnn2-c1ccccc1	7.2%	9.1%	7.1%	-1.3%	i	9.2µM*
CC12CCC(C(=O)n3c1nc1ccccc13)C2(C)C (configuration not stated)	-21.7%	1.3%	18.4µM*	20.6µM*	i	i
Brc1ccc(/C=C2\C=Cc3ccccc32)cc1	x	x	u	u	i	i
O=C(COCc1cc(-c2ccc3c(c2)OCO3)on1)N1CCN(c2cccc(C(F)(F)F)c2)CC1	u	u	13µM*	23.1µM*!	u	i
NCCCC[C@H]1CN=C(N)N1CC1CCCCC1	4.1%	7.6%	-13.8%	-2.9%	i	i
CCOC(=O)C1CCN(C(=O)CN(c2ccc3c(c2)OCCO3)S(C)(=O)=O)CC1	10.7%	3.7%	-13.7%	6.3%	i	i
COc1ccccc1NC(=O)CSc1oc(-c2ccccc2)nc1S(=O)(=O)c1ccc(C)cc1	x	x	18.4µM*	20.6µM*	i	i
Cc1cc(C)nc(SCC(=O)Nn2cnnc2)n1	6.6%	19.4%	-2.7%	2.2%	i	i
CCc1ccc(/C=C/C(=O)c2c(C)cc(C)[nH]c2=O)cc1	23.1µM*	14.6µM*	16.4µM*	16.4µM*	23.1µM*	u
CC(C)c1ccc(CNc2ccc3c(c2)ncn3C)cc1	-11.5%	-4.1%	23.1µM*	u	u	u
NC1=NC[C@H](c2ccccc2)N1CCCCC1CCCCC1	-10.4%	-9.1%	5.17µM*	7.31µM*	u	i
N/C(=N\OC(=O)C(c1ccccc1)c1ccccc1)c1ccncc1	-1.2%	0.0%	-4.2%	29.1µM*	i	i
COc1ccc(-c2nc3c(Cl)cc(C(F)(F)F)cn3c2Cc2ccsc2)cc1OC	1.9%	9.4%	u	u	i	i
COc1cc(Cl)c(C)cc1N1C(=O)CN(Cc2ccccc2)C1=S	-7.4%	-16.1%	-26.9%	u	i	i
CCOc1ccc(CNCc2c(C(=O)O)n(Cc3ccccc3C)c3cc(OC)ccc23)cc1OC	x	x	0.651µM*	1.03µM*	x	x
CCCOc1cccc(-c2nn(-c3ccccc3)cc2/C=C(\C#N)C(=O)NCCCn2ccnc2)c1	-20.8%	-13.4%	u	u	i	18.4µM*
SMILES	HT1080 IDH1KD tx	HT1080-NT tox	DT40 TDP1 CPT	TDP1 cell noCPT	KB-3-1 cytotox	KB-V1 MDR tox
O=C1CSc2nc3ccccc3n21	-0.9%	15.4%	-10.8%	1.1%	i	u
CC1=C(c2ccc(C(C)C)cc2)S(=O)(=O)NC1=NCc1ccccc1Br	x	x	u	13µM*	x	x
Cc1ccc(C(=O)n2nc(C)c(S(=O)(=O)N3CCOCC3)c2C)cc1C	x	x	u	u	i	i
CC1CCCC(C)N1CC(O)Cn1c2ccccc2c2ccccc21 (configuration not stated)	1.3%	-2.1%	1.84µM*	2.59µM*	i	i
Cn1c(=O)n(C)c2cc([N+](=O)[O-])c(N3CCN(C(=O)c4ccc(F)cc4)CC3)cc21	-16.0%	2.5%	18.4µM*	u	i	u
CCN(CC)c1cccc(OCC(=O)N2c3ccccc3CC2C)c1 (configuration not stated)	-18.8%	-7.2%	u	18.4µM*	i	i
NS(=O)(=O)c1ccc(CCNC(=O)C(=O)NCC2OCCN2S(=O)(=O)c2ccc(Cl)cc2)cc1 (configuration not stated)	1.0%	0.0%	23.1µM*	u	i	i
CCCOc1cccc(C2c3c(oc4ccc(F)cc4c3=O)C(=O)N2c2nc(C)c(C(C)=O)s2)c1 (configuration not stated)	x	x	13µM*	14.6µM*	i	i
CCCCNc1c(-c2cc3ccccc3o2)nc2nc(C)cc(C)n12	-5.1%	-8.2%	u	23.1µM*	u	u
CC(OC(=O)Cc1c(F)cccc1Cl)C(=O)NC1CCCCC1C (configuration not stated)	-3.6%	-5.6%	-19.1%	u	u	i
O=C(NCCc1ccccc1)[C@@H]1CC=C[C@@H]2CCN(C3CC3)C(=O)[C@@H]21	x	x	-6.9%	4.3%	i	i
CCc1noc(C)c1C(=O)OCC(=O)Nc1ccc(F)cc1Cl	-7.0%	-3.0%	2.8%	u	i	i
Cc1cc(NC(=O)OC(C)(C)C)c(-n2nnnc2C(C(=O)c2ccc3c(c2)OCO3)N2CCN(c3ccccn3)CC2)cc1C (configuration not stated)	-0.2%	-1.8%	23.1µM*	16.4µM*	i	u
CCOc1ccc(C(NC(=O)CC)c2c(O)ccc3ccccc23)cc1 (configuration not stated)	u	u	-81.6%	u	u	i
